Experimental data reported in PubChem BioAssay (Tox21).
Results filed as inconclusive are left out. The source made the active and inactive calls. Unless noted, the call rests on the fitted dose curve; in most records, active means well fitted curve in the direction sought with a large enough effect in the repeat runs; inconclusive means weak or mixed curves; inactive means no such curve, though single readings can be large; an effect the other way counts as inactive or inconclusive.

Tests used:
[1] = Human pregnane X receptor (PXR) small molecule agonists, qHTS cell viability counter screen (AID 1346977); further: nearly all actives have a fitted effect of over 50% in size
How it was run: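 PXR-Luc HepG2, 2,000 cells/well, 5% charcoal-stripped FBS; 5hr settle; cpd 24hr, 37C/5% CO2; CellTiter-Fluor at 23hr, read 1hr later (fluorescence).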

[2] = Caspase-3/7 induction in HepG2 cells by small molecules, qHTS assay (AID 1346978); further: nearly all actives have a fitted effect of over 15% in size
How it was run: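 Caspase-3/7 induction was measured by Caspase-Glo 3/7 luminescence (30 min, room temperature) after a 17 hr compound exposure of wild-type HepG2 cells seeded at 2,000 per well and pre-incubated 5 hr.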

[3] = Caspase-3/7 induction in CHO-K1 cells by small molecules, qHTS cell viability counter screen (AID 1346979); further: nearly all actives have a fitted effect of over 35% in size
How it was run: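 Cells (CHO-K1, wild type) are plated at 1,500 per well and incubated 5hr. Test compounds in DMSO are then pinned in, followed by 16hr at 37C and 5% CO2. Viability is read by CellTiter-Fluor fluorescence after 1hr.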

[4] = Caspase-3/7 induction in CHO-K1 cells by small molecules, qHTS assay (AID 1346980); further: nearly all actives have a fitted effect of over 15% in size
How it was run: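 Luminescent Caspase-Glo 3/7 read (30min, room temperature) quantified apoptosis induction. Cells were wild-type CHO-K1, treated with compound for 17hr at 37 C and 5% CO2.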

[5] = Caspase-3/7 induction in HepG2 cells by small molecules, qHTS cell viability counter screen (AID 1346981); further: series mostly up to about 92 µM; nearly all actives have a fitted effect of over 30% in size
How it was run: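 Wild-type HepG2 cells, 2,000/well, settled 5 hr at 37 C, 5% CO2 before compound addition. Viability read by CellTiter-Fluor fluorescence, reagent added after 16 hr compound exposure, then 1 hr at 37C, in the same wells as the caspase read.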

[6] = target: Nuclear receptor subfamily 1 group I member 2 (Homo sapiens) (UniProt O75469); assay: Human pregnane X receptor (PXR) small molecule agonists, qHTS assay (AID 1346982); further: nearly all actives have a fitted effect of over 35% in size; further: potency means the concentration at half of the fitted maximal effect
How it was run: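 PXR-Luc HepG2 reporter cells (CYP3A4-driven luciferase) in 5% charcoal-stripped FBS medium, plated 5 h before compound addition, then treated 24 h at 37C. Luciferase read by ONE-Glo luminescence after 30 min at room temperature.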

[7] = target: Acetylcholinesterase (Homo sapiens) (UniProt P22303); assay: Acetylcholinesterase (AChE) small molecule antagonists: colormetric cell-based qHTS assay (AID 1347395; calls by dose curve; further: nearly all actives have a fitted effect of over 30% in size)
How it was run: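 Colorimetric read-out: DTNB detects thiocholine released when cellular AChE in SH-SY5Y cells hydrolyses acetylthiocholine. Cells attached overnight, received compound for 30 min at 37 C, then substrate mix for 90 min at 37 C.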

[8] = target: Acetylcholinesterase (Homo sapiens) (UniProt P22303); assay: Acetylcholinesterase (AChE) small molecule antagonists: enzyme-based qHTS assay (AID 1347397; calls by dose curve; further: nearly all actives have a fitted effect of over 55% in size); conditions: Potency: AChE enzyme activity inhibition
How it was run: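 Absorbance-based detection of thiocholine with DTNB served as the read-out. Recombinant human AChE was exposed to compound for 30 min at RT before a 10 min RT incubation with acetylthiocholine.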

[9] = target: Acetylcholinesterase (Homo sapiens) (UniProt P22303); assay: Acetylcholinesterase (AChE) small molecule antagonists: fluorescence cell-based qHTS assay (AID 1347398; calls by dose curve; further: nearly all actives have a fitted effect of over 50% in size); conditions: Potency: AChE activity
How it was run: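 Fluorimetric cell-based assay: intact SH-SY5Y cells, 30 min compound preincubation at 37 C, acetylthiocholine substrate with thiol probe Thiolite Green, 40 min RT development, fluorescence 490/520 nm.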

[10] = target: Acetylcholinesterase (Homo sapiens) (UniProt P22303); assay: Acetylcholinesterase (AChE) small molecule antagonists: enzyme-based qHTS assay with human liver microsomes (AID 1347399; calls by dose curve; further: nearly all actives have a fitted effect of over 60% in size); conditions: Potency: qHTS inhibition
How it was run: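 Recombinant human AChE (50 mU/mL in the enzyme mix) and human liver microsomes (0.25 mg/mL final) were preincubated with compound and NADPH (0.25 mg/mL final) for 30 min at 37 C. Acetylthiocholine/DTNB was then added; thiocholine was read colorimetrically after 10 min at room temperature.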

[11] = target: Cytochrome P450 2D6 (Homo sapiens) (UniProt P10635); assay: Cytochrome P450 Family 2 Subfamily D Member 6 (CYP2D6) small molecule antagonists: luciferase reporter qHTS assay (AID 1671196); further: nearly all actives have a fitted effect of over 50% in size; further: potency means the concentration at half of the fitted maximal effect
How it was run: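 Cell-free P450-Glo system: CYP2D6 with proluciferin substrate was pre-incubated with compound for 10 min, then reacted with NADPH regeneration for 1 h at room temperature. Luciferin product was detected after 20 min, and data were reported as relative luminescence units.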

[12] = target: Cytochrome P450 2C19 (Homo sapiens) (UniProt P33261); assay: Cytochrome P450 Family 2 Subfamily C Member 19 (CYP2C19) small molecule antagonists: luciferase reporter qHTS assay (AID 1671197); further: nearly all actives have a fitted effect of over 65% in size; further: potency means the concentration at half of the fitted maximal effect
How it was run: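 Enzyme-substrate mix with proluciferin substrate (P450-Glo CYP2C19 system) preincubated with compounds 10 min at room temperature; NADPH regeneration solution added, 37C for 1 h; detection reagent stops reaction, luminescence read after 20 min. Ketoconazole positive control.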

[13] = target: Cytochrome P450 2C9 (Homo sapiens) (UniProt P11712); assay: Cytochrome P450 Family 2 Subfamily C Member 9 (CYP2C9) small molecule antagonists: luciferase reporter qHTS assay (AID 1671198); further: nearly all actives have a fitted effect of over 50% in size; further: potency means the concentration at half of the fitted maximal effect
How it was run: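 Enzyme-substrate mix preincubated with compound 10 min at room temperature; reaction started with NADPH regeneration solution, 1 h 37C. Luminescent luciferin product read after 20 min detection reagent.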

[14] = target: Cytochrome P450 1A2 (Homo sapiens) (UniProt P05177); assay: Cytochrome P450 Family 1 Subfamily A Member 2 (CYP1A2) small molecule antagonists: luciferase reporter qHTS assay (AID 1671199); further: nearly all actives have a fitted effect of over 50% in size; further: potency means the concentration at half of the fitted maximal effect
How it was run: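 P450-Glo CYP1A2 enzyme–proluciferin substrate mix with compound 10 min at room temperature, then NADPH regeneration 1 h at room temperature. Luciferin detection reagent added, luminescence read after 20 min; furafylline positive control.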

[15] = target: Voltage-gated inwardly rectifying potassium channel KCNH2 (Homo sapiens) (UniProt Q12809); assay: Human Ether-a-go-go-Related Gene (hERG) channel small molecule antagonists: fluorescence cell-based qHTS assay (AID 1671200)
How it was run: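 Channel function was assessed by thallium flux. Cells seeded the previous day and kept at 37 C took up FluxOR II dye over 1 h in the dark at room temperature, then sat another 10 min before stimulation.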

[16] = target: Cytochrome P450 3A4 (Homo sapiens) (UniProt P08684); assay: Cytochrome P450 Family 3 Subfamily A Member 4 (CYP3A4) small molecule antagonists: luciferase reporter qHTS assay (AID 1671201)
How it was run: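 Compounds in DMSO were pin-transferred onto CYP3A4 enzyme-substrate mix and held 10 min at room temperature. NADPH regenerating solution started the reaction for 1 h; luciferin detection reagent stopped it, and luminescence was read after 20 min.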

[17] = target: Nuclear receptor subfamily 1 group I member 2 (Rattus norvegicus) (UniProt Q9R1A7); assay: Rat pregnane X receptor (rPXR) activation by small molecules, qHTS assay (AID 1346983); conditions: rPXR luciferase reporter cells, One-Glo luminescence, 24 h; max activation: hits give high values; further: nearly all actives have a fitted effect of over 20% in size; further: potency means the concentration at half of the fitted maximal effect
How it was run: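 Luminescent readout (One-Glo luciferase, 30 min room temperature) followed 24 hr compound treatment at 37 C of rPXR cells plated 2,000 per well and preincubated 5hr; qHTS format with compounds delivered in DMSO.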

[18] = target: Nuclear receptor subfamily 1 group I member 2 (Homo sapiens) (UniProt O75469); assay: CYP3A4 induction through human pregnane X receptor (PXR) by small molecules, qHTS assay (AID 1346984); further: nearly all actives have a fitted effect of over 40% in size
How it was run: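 DPX-2 HepG2 cells carrying a PXR response element and CYP3A4-promoter luciferase construct, treated with compounds 24 hr at 37C. Then P450-Glo CYP3A4 Luciferin-IPA substrate (3uM final) for 3 hr at 37C, One-Glo added, luminescence read.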

[19] = target: Nuclear receptor subfamily 1 group I member 2 (Homo sapiens) (UniProt O75469); assay: Human pregnane X receptor (PXR) activation by small molecules, qHTS assay (AID 1346985); further: nearly all actives have a fitted effect of over 40% in size
How it was run: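 DPX-2 cells (HepG2 co-transfected with a PXR response element and a CYP3A4-promoter luciferase construct) were seeded at 2,000 per well, rested 5 hr at 37C, then exposed to DMSO-dissolved compounds for 24 hr. Activation was read as luciferase luminescence.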
On the % scale 0 is the no-effect control and ±100 the full control effect.

Chain of Cytochrome P450 1A2 (Homo sapiens) (P05177 whole entry, looked up): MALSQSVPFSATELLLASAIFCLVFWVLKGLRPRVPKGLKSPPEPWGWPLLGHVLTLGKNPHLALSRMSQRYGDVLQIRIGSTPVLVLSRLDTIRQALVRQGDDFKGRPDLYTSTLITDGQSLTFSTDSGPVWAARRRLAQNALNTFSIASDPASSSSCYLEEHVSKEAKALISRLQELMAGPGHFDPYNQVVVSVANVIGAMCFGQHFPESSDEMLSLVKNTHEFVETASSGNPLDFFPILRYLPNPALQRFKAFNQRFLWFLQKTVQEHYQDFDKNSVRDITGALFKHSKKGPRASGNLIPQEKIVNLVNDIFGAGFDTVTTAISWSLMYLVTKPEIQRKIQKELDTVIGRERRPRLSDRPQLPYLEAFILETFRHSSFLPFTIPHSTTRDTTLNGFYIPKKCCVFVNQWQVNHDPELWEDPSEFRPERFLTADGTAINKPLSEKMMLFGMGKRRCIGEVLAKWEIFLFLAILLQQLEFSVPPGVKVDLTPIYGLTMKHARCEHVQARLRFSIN
Chain of Cytochrome P450 2D6 (Homo sapiens) (P10635 whole entry, looked up): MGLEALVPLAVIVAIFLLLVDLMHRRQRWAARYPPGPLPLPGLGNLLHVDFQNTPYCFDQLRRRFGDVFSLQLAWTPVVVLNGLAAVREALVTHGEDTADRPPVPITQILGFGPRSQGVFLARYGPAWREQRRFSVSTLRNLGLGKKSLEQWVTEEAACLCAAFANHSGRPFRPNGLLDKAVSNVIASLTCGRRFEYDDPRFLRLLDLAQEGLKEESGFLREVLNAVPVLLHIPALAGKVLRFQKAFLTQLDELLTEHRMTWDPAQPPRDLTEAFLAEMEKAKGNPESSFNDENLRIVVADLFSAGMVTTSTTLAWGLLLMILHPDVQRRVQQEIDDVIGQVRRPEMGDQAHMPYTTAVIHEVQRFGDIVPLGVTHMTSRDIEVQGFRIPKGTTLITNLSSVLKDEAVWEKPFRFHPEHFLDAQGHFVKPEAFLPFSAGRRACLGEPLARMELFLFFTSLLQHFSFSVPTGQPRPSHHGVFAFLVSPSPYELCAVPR
Chain of Voltage-gated inwardly rectifying potassium channel KCNH2 (Homo sapiens) (Q12809 whole entry, looked up): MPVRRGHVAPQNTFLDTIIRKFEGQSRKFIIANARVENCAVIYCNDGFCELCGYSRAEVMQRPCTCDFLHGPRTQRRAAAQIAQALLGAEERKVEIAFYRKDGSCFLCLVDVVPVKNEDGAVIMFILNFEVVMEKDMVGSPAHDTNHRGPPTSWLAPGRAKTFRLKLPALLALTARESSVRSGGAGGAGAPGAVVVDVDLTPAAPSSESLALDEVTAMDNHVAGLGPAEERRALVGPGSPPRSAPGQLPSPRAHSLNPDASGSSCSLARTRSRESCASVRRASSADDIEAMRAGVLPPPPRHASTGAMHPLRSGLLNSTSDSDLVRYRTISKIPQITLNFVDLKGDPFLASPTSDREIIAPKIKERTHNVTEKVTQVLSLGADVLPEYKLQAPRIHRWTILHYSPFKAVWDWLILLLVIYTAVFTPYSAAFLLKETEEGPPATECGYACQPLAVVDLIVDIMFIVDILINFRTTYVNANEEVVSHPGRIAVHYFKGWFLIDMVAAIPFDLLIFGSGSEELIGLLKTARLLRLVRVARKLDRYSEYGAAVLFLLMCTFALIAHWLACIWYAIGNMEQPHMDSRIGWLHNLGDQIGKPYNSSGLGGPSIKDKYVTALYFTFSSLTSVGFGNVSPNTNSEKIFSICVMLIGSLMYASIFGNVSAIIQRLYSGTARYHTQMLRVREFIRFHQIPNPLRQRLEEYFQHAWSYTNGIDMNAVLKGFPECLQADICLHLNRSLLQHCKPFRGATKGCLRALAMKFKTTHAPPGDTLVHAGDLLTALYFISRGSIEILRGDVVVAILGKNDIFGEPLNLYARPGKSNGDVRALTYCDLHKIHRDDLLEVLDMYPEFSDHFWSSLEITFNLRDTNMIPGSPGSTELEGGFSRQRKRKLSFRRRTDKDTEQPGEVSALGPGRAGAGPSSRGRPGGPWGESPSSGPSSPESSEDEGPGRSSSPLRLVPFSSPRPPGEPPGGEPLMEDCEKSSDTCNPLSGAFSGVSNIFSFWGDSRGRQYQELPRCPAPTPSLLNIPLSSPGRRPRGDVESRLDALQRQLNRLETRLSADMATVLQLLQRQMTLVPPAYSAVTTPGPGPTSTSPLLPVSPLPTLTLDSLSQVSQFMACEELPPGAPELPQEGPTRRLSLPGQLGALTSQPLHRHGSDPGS
Chain of Cytochrome P450 3A4 (Homo sapiens) (P08684 whole entry, looked up): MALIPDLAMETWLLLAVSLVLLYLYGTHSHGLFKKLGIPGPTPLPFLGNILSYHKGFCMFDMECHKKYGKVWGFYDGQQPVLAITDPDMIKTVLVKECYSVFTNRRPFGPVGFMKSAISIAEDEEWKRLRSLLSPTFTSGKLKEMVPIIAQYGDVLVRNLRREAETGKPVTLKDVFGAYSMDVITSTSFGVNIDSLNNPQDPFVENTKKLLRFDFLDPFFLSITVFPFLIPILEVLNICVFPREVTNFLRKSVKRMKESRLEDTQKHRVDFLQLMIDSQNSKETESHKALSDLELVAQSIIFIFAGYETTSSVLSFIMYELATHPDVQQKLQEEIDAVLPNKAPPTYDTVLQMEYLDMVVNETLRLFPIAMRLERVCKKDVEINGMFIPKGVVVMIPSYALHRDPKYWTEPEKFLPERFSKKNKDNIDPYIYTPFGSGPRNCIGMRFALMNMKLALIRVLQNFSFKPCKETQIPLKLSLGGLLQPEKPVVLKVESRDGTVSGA
Chain of Cytochrome P450 2C9 (Homo sapiens) (P11712 whole entry, looked up): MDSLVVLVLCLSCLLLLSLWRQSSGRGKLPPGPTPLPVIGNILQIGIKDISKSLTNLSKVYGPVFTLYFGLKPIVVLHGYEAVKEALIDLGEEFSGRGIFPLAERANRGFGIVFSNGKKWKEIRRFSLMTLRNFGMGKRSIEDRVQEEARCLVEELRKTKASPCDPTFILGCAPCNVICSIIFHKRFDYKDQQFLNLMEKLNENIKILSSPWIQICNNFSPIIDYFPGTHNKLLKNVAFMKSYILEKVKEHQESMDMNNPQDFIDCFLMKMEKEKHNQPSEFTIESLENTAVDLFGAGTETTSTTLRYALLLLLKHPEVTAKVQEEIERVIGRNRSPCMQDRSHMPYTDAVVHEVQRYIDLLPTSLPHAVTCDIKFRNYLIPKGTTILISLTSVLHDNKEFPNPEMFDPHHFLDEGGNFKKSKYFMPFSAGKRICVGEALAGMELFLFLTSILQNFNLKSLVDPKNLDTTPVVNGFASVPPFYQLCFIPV
Chain of Acetylcholinesterase (Homo sapiens) (P22303 whole entry, looked up): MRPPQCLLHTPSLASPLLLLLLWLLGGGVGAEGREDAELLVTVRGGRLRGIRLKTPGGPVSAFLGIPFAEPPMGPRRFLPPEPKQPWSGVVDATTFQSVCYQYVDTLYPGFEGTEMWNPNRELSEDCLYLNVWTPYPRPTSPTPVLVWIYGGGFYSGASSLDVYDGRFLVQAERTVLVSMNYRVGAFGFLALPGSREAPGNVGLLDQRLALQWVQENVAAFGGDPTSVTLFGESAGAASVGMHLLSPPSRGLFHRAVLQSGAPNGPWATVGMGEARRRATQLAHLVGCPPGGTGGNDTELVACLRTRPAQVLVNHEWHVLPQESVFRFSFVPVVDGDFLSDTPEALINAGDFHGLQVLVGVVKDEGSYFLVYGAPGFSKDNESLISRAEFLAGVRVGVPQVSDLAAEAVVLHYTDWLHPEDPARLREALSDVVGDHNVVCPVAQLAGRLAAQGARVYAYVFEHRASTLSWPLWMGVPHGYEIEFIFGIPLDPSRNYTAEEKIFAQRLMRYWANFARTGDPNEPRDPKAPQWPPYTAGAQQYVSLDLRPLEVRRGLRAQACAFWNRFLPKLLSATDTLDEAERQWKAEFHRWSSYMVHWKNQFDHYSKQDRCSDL
Chain of Nuclear receptor subfamily 1 group I member 2 (Homo sapiens) (O75469 whole entry, looked up): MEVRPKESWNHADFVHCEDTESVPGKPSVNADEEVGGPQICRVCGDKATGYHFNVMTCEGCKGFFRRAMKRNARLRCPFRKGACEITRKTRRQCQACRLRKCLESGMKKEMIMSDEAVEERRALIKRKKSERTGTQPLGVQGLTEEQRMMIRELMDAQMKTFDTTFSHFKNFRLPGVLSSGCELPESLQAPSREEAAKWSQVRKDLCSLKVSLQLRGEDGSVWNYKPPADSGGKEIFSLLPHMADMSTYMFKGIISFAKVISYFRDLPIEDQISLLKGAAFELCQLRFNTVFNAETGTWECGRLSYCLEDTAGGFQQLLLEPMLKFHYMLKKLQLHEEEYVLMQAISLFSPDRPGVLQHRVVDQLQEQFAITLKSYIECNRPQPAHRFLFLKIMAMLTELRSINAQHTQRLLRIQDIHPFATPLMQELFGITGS
Chain of Cytochrome P450 2C19 (Homo sapiens) (P33261 whole entry, looked up): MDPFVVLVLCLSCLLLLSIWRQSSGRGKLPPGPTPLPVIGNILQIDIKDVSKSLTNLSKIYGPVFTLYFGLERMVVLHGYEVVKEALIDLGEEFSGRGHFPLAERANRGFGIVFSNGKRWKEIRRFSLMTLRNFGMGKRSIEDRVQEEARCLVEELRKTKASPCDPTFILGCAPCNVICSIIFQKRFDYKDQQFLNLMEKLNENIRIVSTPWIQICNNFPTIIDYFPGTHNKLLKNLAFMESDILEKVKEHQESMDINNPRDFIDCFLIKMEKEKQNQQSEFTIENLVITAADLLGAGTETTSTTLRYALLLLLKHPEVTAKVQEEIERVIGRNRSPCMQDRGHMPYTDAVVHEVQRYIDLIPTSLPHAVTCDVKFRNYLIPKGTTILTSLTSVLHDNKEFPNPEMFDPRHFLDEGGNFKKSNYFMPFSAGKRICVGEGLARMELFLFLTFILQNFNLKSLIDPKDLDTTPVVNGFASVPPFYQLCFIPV

CS(=O)(=O)c1cc(C(F)(F)F)ccc1C(=O)c1cnoc1C1CC1
inactive: Potency [1] | Potency [2] | Potency [3] | Potency [4] | Potency [5] | Potency [6] | Potency [7] | Potency [8] | Potency [9] | Potency [10] | Potency [11] | Potency [15] | Potency [16]
active: Potency [12] 56.4 µM | Potency [13] 1.59 µM | Potency [14] 35.6 µM

COC(=O)C(c1ccccc1)C1CCCCN1 (centres undefined)
inactive: Potency [1] | Potency [2] | Potency [3] | Potency [4] | Potency [5] | Potency [6] | max activation [17] -3.29% | Potency [18] | Potency [19] | Potency [7] | Potency [8] | Potency [9] | Potency [10] | Potency [14] | Potency [15] | Potency [16]
active: Potency [11] 22.5 µM

c1cc2c(c(N3CCNCC3)c1)OCCO2
inactive: Potency [1] | Potency [2] | Potency [3] | Potency [4] | Potency [5] | Potency [6] | max activation [17] 6.77% | Potency [18] | Potency [19] | Potency [7] | Potency [8] | Potency [10] | Potency [13] | Potency [14] | Potency [15] | Potency [16]

CSc1nc(N=[N+]=[N-])nc(NC(C)C)n1
inactive: Potency [1] | Potency [2] | Potency [3] | Potency [4] | Potency [5] | Potency [7] | Potency [8] | Potency [9] | Potency [10] | Potency [11] | Potency [15]
active: Potency [6] 61.1 µM | Potency [12] 71 µM | Potency [13] 79.6 µM | Potency [14] 28.3 µM

[O]=[Cd]
inactive: Potency [1] | Potency [2] | Potency [3] | Potency [4] | Potency [5] | Potency [6] | max activation [17] 0.414% | Potency [18] | Potency [19] | Potency [7] | Potency [8] | Potency [10] | Potency [11] | Potency [13] | Potency [15] | Potency [16]

CC(=O)Nc1cc([As](=O)(O)O)ccc1O
inactive: Potency [1] | Potency [2] | Potency [3] | Potency [4] | Potency [5] | Potency [6] | max activation [17] -4.41% | Potency [18] | Potency [19] | Potency [7] | Potency [8] | Potency [9] | Potency [10] | Potency [12] | Potency [13] | Potency [15]

NC1=NC(=O)C(c2ccccc2)O1 (centres undefined)
inactive: Potency [1] | Potency [2] | Potency [3] | Potency [4] | Potency [5] | Potency [6] | max activation [17] -2.64% | Potency [18] | Potency [19] | Potency [7] | Potency [8] | Potency [9] | Potency [10] | Potency [11] | Potency [12] | Potency [13] | Potency [15] | Potency [16]

COc1cc2c(cc1OC)[C@@]13CCN4CC5=CCO[C@H]6CC(=O)N2[C@H]1[C@H]6[C@H]5C[C@H]43
inactive: Potency [1] | Potency [2] | Potency [3] | Potency [4] | Potency [5] | max activation [17] -4.15% | Potency [18] | Potency [7] | Potency [8] | Potency [9] | Potency [10] | Potency [12] | Potency [13] | Potency [14]
active: Potency [6] 21.7 µM

CN1C[C@@H](NS(=O)(=O)N(C)C)C[C@@H]2c3cccc4c3c(cn4C)C[C@H]21
inactive: Potency [1] | Potency [2] | Potency [3] | Potency [4] | Potency [5] | Potency [7] | Potency [8] | Potency [10] | Potency [11] | Potency [12] | Potency [13] | Potency [15] | Potency [16]
active: Potency [6] 23.7 µM | Potency [17] 10 µM

CNCC(=O)c1ccc(O)c(O)c1
inactive: Potency [1] | Potency [2] | Potency [3] | Potency [4] | Potency [5] | Potency [6] | Potency [7] | Potency [8] | Potency [9] | Potency [10] | Potency [11] | Potency [12] | Potency [13] | Potency [14] | Potency [15] | Potency [16]

O=C(NCO)NCO
inactive: Potency [1] | Potency [2] | Potency [3] | Potency [4] | Potency [5] | Potency [6] | Potency [7] | Potency [8] | Potency [9] | Potency [10] | Potency [11] | Potency [12] | Potency [13] | Potency [14] | Potency [15] | Potency [16]

Cc1nc(N)nc(N)n1
inactive: Potency [1] | Potency [2] | Potency [3] | Potency [4] | Potency [5] | Potency [6] | Potency [7] | Potency [8] | Potency [9] | Potency [10] | Potency [11] | Potency [12] | Potency [13] | Potency [14] | Potency [15] | Potency [16]

CCOC(=O)CP(=O)(OCC)OCC
inactive: Potency [1] | Potency [2] | Potency [3] | Potency [4] | Potency [5] | Potency [6] | Potency [7] | Potency [8] | Potency [9] | Potency [10] | Potency [11] | Potency [12] | Potency [13] | Potency [14] | Potency [15] | Potency [16]

CCN(CC)C(C)C(=O)c1ccccc1 (centres undefined)
inactive: Potency [1] | Potency [2] | Potency [3] | Potency [4] | Potency [5] | Potency [6] | max activation [17] -2.77% | Potency [18] | Potency [19] | Potency [7] | Potency [8] | Potency [9] | Potency [10] | Potency [12] | Potency [13] | Potency [14] | Potency [15] | Potency [16]
active: Potency [11] 19.5 µM

CCC1(c2ccccc2)C(=O)NC(=O)NC1=O
active: Potency [11] 11.5 µM
inactive: Potency [1] | Potency [2] | Potency [3] | Potency [4] | Potency [5] | Potency [6] | max activation [17] -0.894% | Potency [18] | Potency [19] | Potency [7] | Potency [8] | Potency [9] | Potency [10] | Potency [12] | Potency [13] | Potency [15]
